PubChem BioAssay (NCI)
About 79,000 compounds went through this panel and 15% of them were active in at least one assay; those are over-represented in the sample as a whole. Calls of active or inactive are those of the source. No stated cut-off is given here; in the data, active means growth inhibition above about 70%; inactive means the rest.

How the values were obtained:
[1] = NCI Yeast Anticancer Drug Screen. Data for the rad52 strain (AID 147);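 further: 0% = growth of vehicle-treated control cultures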; details: S. cerevisiae rad52 mutant growth inhibition, hits give high values
Procedure, shortened: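 Growth of repair-deficient yeast cells was compared between compound-treated and vehicle-treated cultures to give percent inhibition.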

[2] = NCI Yeast Anticancer Drug Screen. Data for the wt1 strain (AID 149);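 further: 0% = growth of vehicle-treated wt1 cultures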; details: S. cerevisiae wt1 strain (SPY 50644) growth inhibition, hits give high values
Procedure, shortened: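 Readout: yeast growth inhibition, normalised to vehicle controls, in the wt1 strain exposed to test compounds.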

[3] = NCI Yeast Anticancer Drug Screen. Data for the rad50EPP+ strain (AID 151);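 further: 0% = growth of vehicle-treated control cultures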; details: S. cerevisiae rad50 mutant strain, hits give high values
Procedure, shortened: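 Measured: growth inhibition of rad50EPP+ yeast. Reference: vehicle-treated controls. Screen uses strains with defined genetic alterations in DNA damage repair or cell cycle control.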

[4] = NCI Yeast Anticancer Drug Screen. Data for the mgt1 strain (AID 153); details: S. cerevisiae mgt1 mutant growth inhibition, hits give high values
Procedure, shortened: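 Compounds were applied to mgt1 mutant yeast, and growth was then compared against vehicle-treated control cultures to give percent inhibition.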

[5] = NCI Yeast Anticancer Drug Screen. Data for the rad50 strain (AID 155);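 further: 0% = growth of vehicle-only cultures of the same strain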; details: S. cerevisiae rad50 strain growth inhibition, hits give high values
Procedure, shortened: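 Compounds were tested on a yeast strain with an engineered DNA damage repair alteration; the reported value is growth inhibition normalised to vehicle treatment.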

[6] = NCI Yeast Anticancer Drug Screen. Data for the mec2-1 strain (AID 157); details: S. cerevisiae mec2-1 strain, hits give high values
Procedure, shortened: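 Compounds were applied to mec2-1 yeast cells. Their growth was then compared with that of vehicle-treated cultures to give growth inhibition.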

[7] = NCI Yeast Anticancer Drug Screen. Data for the rad14 strain (AID 159);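 further: 0% = growth of vehicle-treated control cultures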; details: S. cerevisiae rad14 strain growth inhibition, hits give high values
Procedure, shortened: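 Compound-treated yeast with a defined DNA-repair lesion; growth inhibition normalised to vehicle-treated cultures.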

[8] = NCI Yeast Anticancer Drug Screen. Data for the sgs1 mgt1 strain (AID 161);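 further: 0% = growth of cultures given vehicle only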; details: S. cerevisiae sgs1 mgt1 strain, hits give high values
Procedure, shortened: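 This yeast growth screen uses a strain with defined DNA-repair lesions; compound-treated growth is compared with vehicle-treated growth.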

[9] = NCI Yeast Anticancer Drug Screen. Data for the CLN2oe strain (AID 163);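 further: 0% = growth of vehicle-only control cultures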; details: S. cerevisiae CLN2oe strain, hits give high values
Procedure, shortened: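 Cells of an engineered yeast line with disturbed cell-cycle regulation are treated with compound. Inhibition of growth is then calculated relative to the vehicle-treated reference.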

[10] = NCI Yeast Anticancer Drug Screen. Data for the cln2 rad14 strain (AID 165);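 further: 0% = growth equal to vehicle treated cultures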; details: S. cerevisiae cln2 rad14 strain, hits give high values
Procedure, shortened: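 Strain: cln2 rad14 yeast, altered in cell cycle control and DNA damage repair. Read-out: growth inhibition vs vehicle.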

[11] = NCI Yeast Anticancer Drug Screen. Data for the bub3 strain (AID 167); details: S. cerevisiae bub3 mutant strain, hits give high values
Procedure, shortened: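 Growth of a checkpoint-deficient yeast mutant is measured after compound exposure. Values represent inhibition relative to vehicle.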

[12] = NCI Yeast Anticancer Drug Screen. Data for the wt2 strain (AID 169);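 further: 0% = growth of vehicle-treated yeast cultures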; details: S. cerevisiae wt2 strain growth inhibition, hits give high values
Procedure, shortened: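 Growth of compound-treated yeast is measured and expressed as inhibition relative to vehicle-only controls.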

[13] = NCI Yeast Anticancer Drug Screen. Data for the mlh1 strain (AID 171);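 further: 0% = growth of vehicle-treated control cultures of the same strain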; details: S. cerevisiae mlh1 strain growth inhibition, hits give high values
Procedure, shortened: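 Test agents were incubated with yeast bearing a defined DNA damage repair or cell cycle control alteration; values are growth inhibition normalised to vehicle-treated cultures.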

[14] = NCI Yeast Anticancer Drug Screen. Data for the sgs1 strain (AID 173);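 further: 0% = growth of vehicle-only control cultures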; details: S. cerevisiae sgs1 mutant, hits give high values
Procedure, shortened: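 Strain with an altered DNA repair or cell cycle pathway exposed to compound. Growth then measured. Value = inhibition versus vehicle control.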

[15] = NCI Yeast Anticancer Drug Screen. Data for the mlh1 rad18 strain (AID 175); details: S. cerevisiae mlh1 rad18 strain growth inhibition, hits give high values
Procedure, shortened: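 A repair-deficient yeast strain is exposed to test compound, and growth is scored relative to vehicle-treated controls.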

[16] = NCI Yeast Anticancer Drug Screen. Data for the rad18 strain (AID 177); details: S. cerevisiae rad18 mutant growth inhibition, hits give high values
Procedure, shortened: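 DNA-repair-defective yeast; compound treatment; growth inhibition scored against vehicle.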

[17] = at 5.0 µM (retest, dose inferred, filed as 0.5)
[18] = at 50.0 µM (retest, dose inferred, filed as 5.0)

Measured: growth inhibition

COc1cc(C2SCC(=O)N2c2ccc(-c3ccc(-n4c(-c5ccccc5)nc5ccccc5c4=O)cc3)cc2)ccc1O (stereo not drawn)
inactive: [1]; at 1.2 µM -2% | [1]; at 3.7 µM 0% | [1]; at 11.0 µM 2% | [1]; at 33.0 µM 6% | [1]; at 100.0 µM 16% | [2]; at 1.2 µM -2% | [2]; at 3.7 µM -2% | [2]; at 11.0 µM -1% | [2]; at 33.0 µM -4% | [2]; at 100.0 µM -8% | [3]; at 1.2 µM 3% | [3]; at 3.7 µM 13% | [3]; at 11.0 µM 19% | [3]; at 33.0 µM 27% | [3]; at 100.0 µM 27% | [4]; at 1.2 µM 1% | [4]; at 3.7 µM 1% | [4]; at 11.0 µM 0% | [4]; at 33.0 µM 2% | [4]; at 100.0 µM 28% | [5]; at 1.2 µM -4% | [5]; at 3.7 µM -1% | [5]; [17] -11% | [5]; at 11.0 µM 0% | [5]; at 33.0 µM 8% | [5]; [18] 35% | [5]; at 50.0 µM 58.4% | [5]; at 100.0 µM 21% | [6]; at 1.2 µM 0% | [6]; at 3.7 µM -1% | [6]; [17] -11% | [6]; at 11.0 µM 0% | [6]; at 33.0 µM 2% | [6]; [18] 21% | [6]; at 50.0 µM 34% | [6]; at 100.0 µM 9% | [7]; at 1.2 µM -1% | [7]; at 3.7 µM -1% | [7]; at 11.0 µM 2% | [7]; at 33.0 µM 11% | [7]; at 100.0 µM 25% | [8]; [17] -7% | [8]; [18] 31% | [8]; at 50.0 µM 65% | [9]; at 1.2 µM -2% | [9]; at 3.7 µM -2% | [9]; at 11.0 µM -7% | [9]; at 33.0 µM -14% | [9]; at 100.0 µM -14% | [10]; [17] -9% | [10]; [18] 10% | [10]; at 50.0 µM 25.7% | [11]; at 1.2 µM 1% | [11]; at 3.7 µM 9% | [11]; [17] -14% | [11]; at 11.0 µM 19% | [11]; at 33.0 µM 23% | [11]; [18] 69% | [11]; at 100.0 µM 41% | [12]; at 1.2 µM -2% | [12]; at 3.7 µM -2% | [12]; at 11.0 µM -2% | [12]; at 33.0 µM -2% | [12]; at 100.0 µM 4% | [13]; at 1.2 µM -2% | [13]; at 3.7 µM 1% | [13]; at 11.0 µM 1% | [13]; at 33.0 µM 3% | [13]; at 100.0 µM 20% | [14]; at 1.2 µM -3% | [14]; at 3.7 µM 0% | [14]; at 11.0 µM 0% | [14]; at 33.0 µM 2% | [14]; at 100.0 µM 10% | [15]; [17] -14% | [16]; at 1.2 µM -3% | [16]; at 3.7 µM -1% | [16]; at 11.0 µM 0% | [16]; at 33.0 µM 3% | [16]; at 100.0 µM 7%
active: [11]; at 50.0 µM 82.3% | [15]; [18] 76% | [15]; at 50.0 µM 73.7%

O=C(/C=C/c1cc(Cl)cc(Cl)c1O)c1cccc(O)c1
inactive: [1]; at 1.2 µM 37% | [1]; at 3.7 µM 36% | [2]; at 1.2 µM 4% | [2]; at 3.7 µM 6% | [2]; at 11.0 µM 50% | [3]; at 1.2 µM 66% | [4]; at 1.2 µM 14% | [4]; at 3.7 µM 25% | [5]; at 1.2 µM 1% | [5]; at 3.7 µM 16% | [5]; [17] 14% | [5]; at 11.0 µM 67% | [6]; at 1.2 µM -19% | [6]; at 3.7 µM 0% | [6]; [17] -9% | [7]; at 1.2 µM 31% | [7]; at 3.7 µM 48% | [8]; [17] 6% | [9]; at 1.2 µM 9% | [9]; at 3.7 µM 23% | [10]; [17] 29% | [11]; at 1.2 µM -12% | [11]; at 3.7 µM -11% | [11]; [17] 38% | [11]; at 11.0 µM 39% | [12]; at 1.2 µM 29% | [12]; at 3.7 µM 27% | [13]; at 1.2 µM 0% | [13]; at 3.7 µM 21% | [14]; at 1.2 µM 22% | [14]; at 3.7 µM 23% | [16]; at 1.2 µM 14% | [16]; at 3.7 µM 13% | [16]; at 11.0 µM 56%
active: [1]; at 11.0 µM 80% | [1]; at 33.0 µM 98% | [1]; at 100.0 µM 99% | [2]; at 33.0 µM 98% | [2]; at 100.0 µM 97% | [3]; at 3.7 µM 70% | [3]; at 11.0 µM 86% | [3]; at 33.0 µM 97% | [3]; at 100.0 µM 97% | [4]; at 11.0 µM 89% | [4]; at 33.0 µM 99% | [4]; at 100.0 µM 98% | [5]; at 33.0 µM 97% | [5]; [18] 97% | [5]; at 50.0 µM 94% | [5]; at 100.0 µM 97% | [6]; at 11.0 µM 85% | [6]; at 33.0 µM 99% | [6]; [18] 99% | [6]; at 50.0 µM 95.2% | [6]; at 100.0 µM 98% | [7]; at 11.0 µM 96% | [7]; at 33.0 µM 98% | [7]; at 100.0 µM 97% | [8]; [18] 95% | [8]; at 50.0 µM 94% | [9]; at 11.0 µM 74% | [9]; at 33.0 µM 98% | [9]; at 100.0 µM 98% | [10]; [18] 98% | [10]; at 50.0 µM 91.5% | [11]; at 33.0 µM 97% | [11]; [18] 97% | [11]; at 50.0 µM 93.2% | [11]; at 100.0 µM 97% | [12]; at 11.0 µM 89% | [12]; at 33.0 µM 98% | [12]; at 100.0 µM 98% | [13]; at 11.0 µM 80% | [13]; at 33.0 µM 98% | [13]; at 100.0 µM 98% | [14]; at 11.0 µM 78% | [14]; at 33.0 µM 98% | [14]; at 100.0 µM 98% | [16]; at 33.0 µM 98% | [16]; at 100.0 µM 98%
